Compound activity: PubChem BioAssay, National Center for Advancing Translational Sciences (NCATS)
VP16 counter: counter-screen for ROR gamma inhibitors: Gal4-VP16 reporter | Drosophila S2 Gal4-VP16 UAS-luciferase, luminescence, 20 h | Potency, µM (highest dose often 53.6 µM), actives largely listed as inhibitors | 3.5% of 310,000 active;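 note: Gal4-VP16 expression switched on by copper sulfate through the metallothionein promoter; nearly all actives have a fitted effect of over 50% in size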
TDP1 cell CPT: DT40-hTDP1 cell growth loss with CPT; chicken DT40 Tdp1-/-;hTDP1 cells + 20 nM CPT, ATP luminescence, 48 h; Potency, µM (titrated, usually from 46.2 µM), most hits filed as inhibitors; 12% of 420,000 active; note: nearly all actives have a fitted effect of over 55% in size
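Cell growth measured by CellTiter-Glo luminescence after a minimum 48 h, 37 C compound exposure with 20 nM CPT in Tdp1-knockout DT40 cells stably expressing hTDP1, seeded 400/well; qHTS titration format.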
TDP1 cell noCPT: qHTS for Inhibitors of human tyrosyl-DNA phosphodiesterase 1 (TDP1): qHTS in cells in absence of CPT; DT40 Tdp1-/- hTDP1 cells, no CPT, ATP luminescence, 48 h; Potency, µM (series often up to 46.2 µM), most hits filed as inhibitors; 15% of 420,000 active; note: nearly all actives have a fitted effect of over 55% in size
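Seeded 400 DT40-hTDP1 cells/well (vehicle DMSO, no 20 nM CPT); pinned compounds; ≥48 hr at 37 °C; CellTiter-Glo luminescence as viability measure.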
LDHA inh: inhibitors of human lactate dehydrogenase A. P00338. purified LDHA, NADH/diaphorase-resazurin fluorescence; active compounds read low. activity change, % (values are at about 110 or 230 µM). 0.15% of 480,000 active. AID 1347041; in the data active = activity change below about -30%; inconclusive = mostly about -25% to -30%
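LDH5 2 nM; NADH 0.06 mM, pyruvate 0.2 mM; 200 mM Tris pH 7.4, EDTA, Tween-20; 5 min RT. Detection: diaphorase 0.133 mg/mL + resazurin 37 µM, fluorescence ex540/em590 at 0 and 20 min; normalized to enzyme-free and DMSO wells.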
RORg inh: ROR gamma (mouse) transcription inhibition; 5.4% of 310,000 active; AID 2551; Potency, µM (series often up to 53.6 µM), actives largely listed as inhibitors; Drosophila S2 Gal4-RORgamma UAS-luciferase reporter, 20 h; note: nearly all actives have a fitted effect of over 60% in size
Target sequence (P51450 whole entry, looked up, the tested form may be a part): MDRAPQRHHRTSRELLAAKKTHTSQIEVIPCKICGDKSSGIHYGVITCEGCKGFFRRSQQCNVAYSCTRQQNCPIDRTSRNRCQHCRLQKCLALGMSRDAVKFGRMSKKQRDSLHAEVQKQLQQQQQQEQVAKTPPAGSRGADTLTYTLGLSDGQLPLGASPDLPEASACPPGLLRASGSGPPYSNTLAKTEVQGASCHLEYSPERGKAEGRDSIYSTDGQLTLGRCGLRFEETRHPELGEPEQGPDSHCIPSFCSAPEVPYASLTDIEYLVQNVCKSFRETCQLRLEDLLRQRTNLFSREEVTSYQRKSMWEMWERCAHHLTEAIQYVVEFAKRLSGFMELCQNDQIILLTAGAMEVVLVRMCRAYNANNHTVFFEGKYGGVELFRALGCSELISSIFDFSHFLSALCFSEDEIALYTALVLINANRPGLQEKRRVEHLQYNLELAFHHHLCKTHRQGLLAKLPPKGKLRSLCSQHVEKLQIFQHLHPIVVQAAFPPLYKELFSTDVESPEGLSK
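Luciferase reporter read in Schneider cells carrying Gal4-RORγ (mouse) and UAS-Photinus luciferase; cells given compound 1 h before 700 uM copper sulfate induction, then incubated 20 h at ambient temperature.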
IL1B secr inh: inflammasome signaling inhibition, IL-1 beta readout. THP-1 LPS/ATP IL-1B secretion, AlphaLISA, 16 h; active compounds read low. activity change, % at 57.5 µM. 4.7% of 360,000 active; in the data active = activity change below about -50%; inconclusive = mostly about -30% to -49%
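THP-1 cells pretreated 1 hr with compounds (up to 57.5 uM final), then stimulated with LPS (250 ng/mL final) plus ATP (1.25 mM final); secreted IL-1B measured by AlphaLISA after 16 hr, decreased signal indicating inhibition.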
Numbers stand for hits; – = inactive; ? = inconclusive; · = no result shown; [ ] = remark or other dose. Hits are enriched below; roughly 18% of the tested compounds scored in any of these assays. Unless noted, calls come from the whole dose curve; as a rule, active = well fitted curve in the direction sought with a large enough effect; inconclusive = small, poorly fitted or top-dose-only effect, or another doubt; inactive = no such curve, though single readings can be large; an effect the other way counts as inactive or inconclusive.

SMILES | VP16 counter | TDP1 cell CPT | TDP1 cell noCPT | LDHA inh | RORg inh | IL1B secr inh
COc1ccc([C@H]2[C@@H]3C=CCC[C@@]3(C)C(=O)N2Cc2ccccc2)cc1Cl | – | ? | 20.6µM | – | – | –
Cc1ccc(C(=O)NCc2ccc3c(c2)CCN3C(=O)c2ccc(C)cc2)cc1 | · | 21µM | 18µM | – | · | ·
Cc1cccc(C(=O)NCC(=O)N2CC=C(c3ccccc3)CC2)c1 | · | ? | ? | – | · | –
Cc1ccc(-c2nc(N)sc2C)cc1 | – | – | – | – | – | ?
CCOc1cc(NC(=S)NCC2CCCO2)c(OCC)cc1NC(=O)c1ccc(F)cc1 (stereo unspecified) | ? | – | ? | – | ? | –
O=C(Nc1cc(Sc2nc3ccccc3s2)cc([N+](=O)[O-])c1)c1ccccc1F | – | 21µM | ? | – | – | –
CCC(C)C(NC(=O)OC(C)(C)C)C(=O)NC(Cc1ccccc1)C(N)=O (stereo unspecified) | · | · | · | – | · | ·
CCOc1cccc(C(=O)NC(=S)Nc2cccc(NC(=O)c3ccccc3Cl)c2)c1 | 0.631µM | ? | 20.6µM | – | –[10 µM] | ?
N#CC(C(=O)C1c2ccccc2Oc2ccccc21)c1nc2ccccc2[nH]1 (stereo unspecified) | · | · | · | – | · | ·
Cc1oc(-c2ccc(Cl)cc2)nc1CN1CCC(C(=O)NCc2ccco2)CC1 | – | – | ? | – | – | –
Cc1ccc(NC(=O)CSc2nc3ccc(NC(=O)c4ccco4)cc3s2)c(C)c1 | · | 16µM | 7.3µM | – | · | ·
CCOC(=O)c1cc2c(=O)n3ccccc3nc2n(CC2CCCO2)c1=NC(=O)/C=C/c1ccccc1 (stereo unspecified) | – | ? | 15µM | – | ? | ?
COc1ccc(-c2nc(C#N)c(N3CCN(C(=O)c4cccs4)CC3)o2)cc1 | · | · | · | – | · | ·
C/C=C1/C(=O)C[C@@H]2[C@H]3CCC4=CC(=O)CC[C@]4(C)[C@@H]3CC[C@]12C | · | ? | 15µM | · | · | ·
Cc1noc(C)c1C(=O)NCCc1ccc(Cl)cc1 | · | – | – | – | –[0.365 µM] | –
CN(CC1CCCO1)S(=O)(=O)c1ccc(C(=O)Nc2nc3cc4c(cc3s2)OCO4)cc1 (stereo unspecified) | – | 7.31µM | 10.3µM | – | – | –
CN(CC(=O)NC1(C)CCS(=O)(=O)C1)Cc1cccc(Cl)c1Cl (stereo unspecified) | · | · | · | – | · | ·
CCOc1cc(CNc2ccc(S(N)(=O)=O)cc2)cc(Cl)c1OC | – | ? | ? | – | – | –
Cc1ccc(Sc2cc(C)c3cccc(C(C)C)c3n2)cc1 | · | · | · | – | · | ·
COC(=O)c1ccc(NC(=O)CCc2c(C)nc3cc(-c4cccc(F)c4)nn3c2C)cc1 | · | · | · | – | · | ·
O=C(NC1CC1)c1cc(-c2ccc(Br)cc2)nc2ccccc12 | · | ? | 14.6µM | – | · | –
COc1ccc(C(=O)c2cn(Cc3ccccc3OC)c3cc4c(cc3c2=O)OCO4)cc1 | · | ? | ? | – | · | ·
CC(C)(C)C(=O)OCC(=O)[C@H]1CC[C@H]2[C@@H]3CCC4=CC(=O)CC[C@]4(C)[C@H]3CC[C@]12C | · | – | – | · | · | ·
Oc1[nH]c2ccccc2c1N=Nc1nc(Nc2ccccc2)nc(N2CCOCC2)n1 | – | – | 1.84µM | – | – | ?
CCOc1ccc(-c2nc(CSCC(=O)N3CCN(c4cccc(OC)c4)CC3)c(C)o2)cc1 | 11µM | 23µM | ? | – | 11µM | –
SMILES | VP16 counter | TDP1 cell CPT | TDP1 cell noCPT | LDHA inh | RORg inh | IL1B secr inh
CCOc1cc(CNc2ccc(N3CCCC3)cc2)cc(Cl)c1OC | – | 2.91µM | 3.66µM | – | – | -99.1
C/C(=N\Nc1ccc(S(=O)(=O)Nc2ccccc2)cc1[N+](=O)[O-])c1ccc(N2CCOCC2)cc1 | – | 15µM | 2.6µM | – | – | –
Cc1ccc2nc(-c3ccc(O)cc3)oc2c1 | 7.1µM | – | – | – | 2.5µM | –
Cn1c(=O)[nH]c(=O)c2c1nc(N1CCN(CC(N)=O)CC1)n2Cc1ccccc1 | · | · | · | – | · | ·
COc1ccc(C(CC(=O)NCc2ccc(Cl)cc2)N2Cc3ccccc3C2=O)cc1OC (stereo unspecified) | · | 18.4µM | 13µM | – | · | ·
COc1ccc(C(O)(CC(C)C)C(CN2CCOCC2)c2ccccc2)cc1 (stereo unspecified) | – | ? | 21µM | – | ? | –
Cc1cccc(NC(=O)c2nc[nH]c2C(=O)NCCN(CCNC(=O)c2[nH]cnc2C(=O)Nc2cccc(C)c2)CCNC(=O)c2[nH]cnc2C(=O)Nc2cccc(C)c2)c1 | · | 6.51µM | 5.8µM | – | · | –
O=C1C(c2ccccc2)=[N+]([O-])c2ccccc21 | · | 5.2µM | 4.1µM | – | · | -88
CN(C)S(=O)(=O)c1ccc(NC(=O)C2CCCN(C(=O)c3ccc(Cl)cc3)C2)cc1 (stereo unspecified) | – | ? | ? | – | ? | –
O=c1oc2ccccc2c(N2CCCC2)c1NS(=O)(=O)c1ccc(Br)cc1 | · | · | · | – | · | ·
Cc1cccc(NC(=S)NCCc2c[nH]c3ccccc23)c1 | 1µM | ? | ? | – | 2.51µM | –
Cn1nc([N+](=O)[O-])nc1N1CCN(c2ccc(F)cc2)CC1 | – | – | – | – | – | –
Cn1nc(-c2ccccc2)c(CSc2ccccc2)c1Cl | – | ? | ? | – | – | –
FC(F)(F)c1ccc(Cl)c(NC(=S)N/N=C/c2ccccc2C(F)(F)F)c1 | 0.56µM | ? | ? | – | 0.32µM | –
CN(CC(O)CON=C1c2ccccc2-c2ccccc21)S(=O)(=O)c1ccc(Br)cc1 (stereo unspecified) | ? | 16µM | ? | – | – | ?
CN(C)CCN1C(c2ccccc2)=CC(=C(C#N)C#N)C2=C1CCCC2 | · | · | · | – | · | ·
CN(C)c1ccc(-c2nc(-n3ccnc3)c3ccccc3n2)cc1 | ? | 13µM | 18µM | · | ? | ·
CCCCN1CC(COCc2ccccc2)Oc2cccc(Oc3cc(C)c(C)c(C)c3)c2S1(=O)=O (stereo unspecified) | · | 7.31µM | 5.17µM | – | · | –
Cc1c(CN2CCc3c([nH]c4ccccc34)C2C2CCCCC2)cnn1C (stereo unspecified) | – | – | 16µM | – | – | –
CC(C)c1ccc2c(c1)NC(c1ccncc1)=NC(c1cccs1)=N2 | · | ? | 16µM | – | · | ·
COc1ccc(Br)cc1C(=O)Nc1c(NCc2ccccc2)c2ccccc2oc1=O | · | · | · | – | · | ·
Oc1ccccc1-c1nc(NCc2ccccc2)c2ccccc2n1 | – | – | ? | – | – | –
Oc1ccc(-c2nc(-c3ccccc3)c(-c3ccc(Br)cc3)[nH]2)cc1 | · | ? | ? | – | · | ·
O=C(Nc1cc(Cl)cc(Cl)c1)c1cccc(OC(F)F)c1 | – | 18µM | ? | – | ? | -95
COCCCNC(=O)/C(C#N)=C/c1c(N2CCN(C)CC2)nc2c(C)cccn2c1=O | – | – | – | – | – | –
CCN(CC)S(=O)(=O)c1cc(-c2nnc(-c3ccc(Br)cc3)o2)ccc1Br | – | 15µM | 9.2µM | – | – | ?
